In PubChem BioAssay:

Test: small-molecule microarray binders of probe aNog, primary screen, biochemical, biotinylated probe, 635/667 nm fluorescence (AID 1115);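 also: probe is biotinylated aNog protein used at 0.15 µg/mL for 1 h at 4 C; z-score combines 667 nm fluorescence of each spot with its signal to noise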
Conditions: higher = more signal

Row | Compound | composite z-score
1 | [N-]=[N+]=Nc1ccccc1C[C@]1(C(=O)O)N=C(c2ccc(OCCCO)cc2)O[C@H]1c1ccccc1 | 0.564
2 | CN1C(=O)[C@@]2(Cc3ccccc3)N=C(c3ccc(OCCCO)cc3)O[C@H]2c2ccccc21 | 1.26
3 | NC(=O)[C@@H]1[C@H]2C(=O)O[C@H](c3ccccc3)[C@H](c3ccccc3)N2[C@H](c2ccc(OCCO)cc2)[C@@]12C(=O)Nc1ccc(C#CCCO)cc12 | -0.329
4 | Cc1ccc(S[C@]2(C(=O)NC(C)C)CC(=O)N(Cc3ccccc3Cl)[C@@H]2c2ccc(CO)cc2)cc1 | -0.429
5 | CC(C)=CCCC(C)=CC(O)C1C=CC2C(=O)N(c3ccccc3)C(=O)C2N1Nc1ccccc1F (stereo unspecified) | -0.196
6 | COc1cc2c(cc1OC)CN(C(=O)[C@@H]1[C@H]3C(=O)O[C@H](c4ccccc4)[C@H](c4ccccc4)N3[C@H](c3ccc(O)cc3)[C@@]13C(=O)Nc1ccc(C#CCCO)cc13)CC2 | -0.102
7 | COc1cc(NN2C(C(O)C3CCCCC3)C=CC3C(=O)N(C)C(=O)C32)cc(OC)c1OC (stereo unspecified) | 1.32
8 | CC(C)C(CO)N1C(=O)[C@@H]2[C@H]3C(=O)OCC=C[C@H]3OC23C=CCN(C(C)(C)C)C(=O)[C@@H]13 (stereo partly specified) | -0.133
9 | COC(=O)[C@@]1(Cc2ccc(OC)cc2)[C@H]2c3cc(C(=O)N4CCCC4)n(Cc4ccc(S(C)(=O)=O)cc4)c3C[C@H]2CN1C(=O)c1ccccc1 | -0.121
10 | CCCNC(=O)[C@@]1(Sc2ccc(C)cc2)CC(=O)N(C2CCCCC2)[C@@H]1c1ccc(CO)cc1I | 0.757
11 | CO[C@H]1O[C@H](CO)[C@@H](OC(=O)Nc2ccc(C#N)cc2)[C@@H]2OC(=O)[C@H](Cc3cccc(Br)c3)C/C=C/C[C@@H](Cc3cccc(Br)c3)C(=O)O[C@@H]12 | 0.886
